# Reference: the supplement of paper PMC10127200
# Structures can show the parent of a compound that is named as a salt.
# What was measured:
# Assay in all cases: Euclidean distance of Cell Painting phenotypic profile (signed KS, 77 features) to DMSO centroid (dimensionless distance); 5 or 10 uM (library dependent); higher = stronger phenotypic change vs DMSO (phenoactivity)
# Conditions in all cases: 48 h
# 786-O = system: 786-O
# Summary of the method: (§1)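 Phenoactivity is defined as the Euclidean distance from a compound profile to the median vehicle profile. Each profile comprised 77 Harmony features, scored as signed Kolmogorov-Smirnov statistics versus same-plate vehicle wells, then plate-position corrected, correlation-weighted and replicate-averaged at the top dose. Five cancer lines and one healthy fibroblast line were exposed to library compounds for 48 h at 10 or 5 uM (0.1% DMSO final).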
# A549 = system: A549
# Summary of the method: as §1
# DU145 = system: DU145
# Summary of the method: as §1
# FB = system: FB
# Summary of the method: as §1
# HEPG2 = system: HEPG2
# Summary of the method: as §1
# OVCAR4 = system: OVCAR4
# Summary of the method: as §1
SMILES,Euclidean distance (786-O),Euclidean distance (A549),Euclidean distance (DU145),Euclidean distance (FB),Euclidean distance (HEPG2),Euclidean distance (OVCAR4)
Nc1ccccc1NC(=O)c1ccc(CNC(=O)OCc2cccnc2)cc1 [Entinostat (MS-275)],3.47,2.57,2.22,3.25,2.93,2.57
CCC[C@@H]1C[C@@H](C(=O)N[C@@H]([C@H]2O[C@H](SC)[C@H](OP(=O)(O)O)[C@@H](O)[C@H]2O)[C@H](C)Cl)N(C)C1 [Clindamycin Phosphate],1.64,0.653,0.924,0.907,0.808,1.38
Cc1nccn1CCC(C(N)=O)(c1ccccc1)c1ccccc1 [Imidafenacin],0.703,1.19,1.34,1.02,0.727,1.42
CCC1(O)C(=O)OCc2c1cc1n(c2=O)Cc2c-1nc1ccccc1c2CCNC(C)C (stereo not drawn) [Belotecan (CKD-602) hydrochloride],4.55,3.8,3.52,3.19,3.12,3.62
CC(=C(CCO)SSCC1CCCO1)N(C=O)Cc1cnc(C)nc1N (stereo in doubt) [Fursultiamine],1.19,0.749,0.785,1.06,0.579,1.17
OC[C@@H](O)[C@@H](O)[C@H](O)[C@H](O)CO [D-Mannitol],1.14,0.536,0.826,0.744,0.415,0.791
O=C1[C@H](CC[C@H](O)c2ccc(F)cc2)[C@@H](c2ccc(O)cc2)N1c1ccc(F)cc1 [Ezetimibe],1.74,1,3.08,1.36,2.26,1.34
C[C@]1(Cn2ccnn2)[C@H](C(=O)O)N2C(=O)C[C@H]2S1(=O)=O [Tazobactam],0.708,0.639,0.78,0.984,0.41,0.673
Nc1ccn([C@@H]2O[C@H](CO)[C@@H](O)[C@@H]2O)c(=O)n1 [Cytarabine hydrochloride],3.21,3.25,2.45,2.97,2.73,3.43
C=C[C@]1(C)C[C@@H](OC(=O)CS[C@@H]2C[C@H]3CC[C@@H](C2)N3C)[C@]2(C)[C@H](C)CC[C@]3(CCC(=O)[C@H]32)[C@@H](C)[C@@H]1O [Retapamulin],1.44,1.81,1.32,1.51,1.51,1.59
CCCCC(=O)N(Cc1ccc(-c2ccccc2-c2nnn[nH]2)cc1)[C@H](C(=O)O)C(C)C [Valsartan],1.68,1.17,0.682,0.799,0.48,0.776
CO/N=C(\C(=O)N[C@@H]1C(=O)N2C(C(=O)O)=C(CSc3nnnn3C)CS[C@H]12)c1csc(N)n1 [Cefmenoxime hydrochloride],0.657,0.643,1.22,0.686,0.775,0.594
CC[C@@]1(O)C(=O)OCc2c1cc1n(c2=O)Cc2cc3cc(O)ccc3nc2-1 [Hydroxy Camptothecine],3.83,4.01,3.99,3.74,3.55,2.89
OCc1cc([C@@H](O)CNCCCCCCOCCOCc2c(Cl)cccc2Cl)ccc1O [Vilanterol Trifenate],1.28,0.985,1.38,1.28,0.721,1.76
CC(C)c1noc(N2CCC(COc3ccc(-c4ccc(S(C)(=O)=O)cc4)nc3)CC2)n1,1.17,1.53,0.872,0.701,0.585,0.984
Nc1c(CC(=O)O)cccc1C(=O)c1ccc(Br)cc1 [Bromfenac Sodium],1.21,1.01,0.957,1.42,0.3,1.75
Clc1ccc(CCC(Cn2ccnc2)Sc2c(Cl)cccc2Cl)cc1 (stereo not drawn) [Butoconazole],1.21,0.956,1.06,1.04,1.4,1.31
N=C(N)NS(=O)(=O)c1ccc(N)cc1 [Sulfaguanidine],1.11,0.776,1.03,0.936,0.524,1.55
COc1cc(Nc2ncc(F)c(Nc3ccc4c(n3)N(COP(=O)(O)O)C(=O)C(C)(C)O4)n2)cc(OC)c1OC [R788 (Fostamatinib) Disodium],1.37,2.39,2.15,3.19,0.696,2.19
NC(=O)NC1NC(=O)NC1=O (stereo not drawn) [Allantoin],0.856,0.693,1.19,0.801,3.52,1.68
O=C1C[C@@H](c2ccc(O)cc2)Oc2cc(O)cc(O)c21 [Naringenin],0.882,1.06,0.744,1.06,0.936,1.11
COCC[n+]1c2c(n(Cc3cnccn3)c1C)C(=O)c1ccccc1C2=O [YM155 (Sepantronium Bromide)],5.76,5.14,7.03,5.89,3.26,5.47
NS(=O)(=O)c1ccccc1 [Benzenesulfonamide],1.16,0.87,1.05,1.27,0.909,0.962
COc1cc(N2CCC(N3CCN(C)CC3)CC2)ccc1Nc1ncc(Cl)c(Nc2ccccc2S(=O)(=O)C(C)C)n1,2.54,3.06,2.48,3.6,1.66,3.35
CCCC(=O)Nc1ncnc2c1ncn2[C@@H]1O[C@@H]2COP(=O)(O)O[C@H]2[C@H]1OC(=O)CCC [Dibutyryl-cAMP (Bucladesine)],1.05,0.792,0.663,0.745,0.883,1.53
CSCCNc1nc(SCCC(F)(F)F)nc2c1ncn2[C@@H]1O[C@H](COP(=O)(O)OP(=O)(O)C(Cl)(Cl)P(=O)(O)O)[C@@H](O)[C@H]1O [Cangrelor Tetrasodium],1.09,1.07,0.563,1.25,0.767,0.58
CC(C)c1cc(C(=O)N2Cc3ccc(CN4CCN(C)CC4)cc3C2)c(O)cc1O,3.5,2.81,3.91,2.97,2.99,2.89
O=C(O)[C@]1(Cc2cccc(Nc3nccs3)n2)CC[C@@H](Oc2cccc(Cl)c2F)CC1,2.59,3.36,0.648,0.818,0.498,2.16
